Drawing on PubChem BioAssay AID624331 (National Center for Advancing Translational Sciences (NCATS), 2012), this text covers Potency for 39 molecules.

Each structure is given as a SMILES string. Results filed as inconclusive are left out. Where a call stands in place of a potency, no number is given. Active and inactive are the calls of the source. The call rests on the fitted dose curve; in most records, active means well fitted activation curve with a large enough effect; inconclusive means small, poorly fitted or top-dose-only effect; inactive means no such curve, though single readings can be large or run the other way.
Potency means the concentration at half of the fitted maximal effect.

This assay in a line: qHTS assay for re-activators of p53 using a Luc reporter: Hit Validation with no p53 Expressed. Conditions: p53-null cells, luciferase reporter counter-screen; series mostly up to 46.1 µM. The procedure, abridged: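 Counter-screen of primary hits in a cell line not transfected with p53, in Opti-MEM with 10% FBS; compounds at several concentrations (10 mM stock, 1:5; top 46.1 µM in well), 24 h at 37 deg C, 5% CO2. Luminescence read after 10 min with Amplite reagent.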
With `Cc1ccc(C(=O)Nc2cnc3sc(C)nn3c2=O)cc1`, the Potency result is “inactive”.
With `Cc1csc(NC(=O)CSc2nnc(-c3cccs3)n2C)n1` the entry was “inactive”.
As for `Cc1cs/c(=N/C(=S)Nc2ccccc2)n1C`, the Potency is 1300 nM (active).
For `COc1ccccc1N=Nc1[nH]c2ccc(C)cc2c1O`, the Potency result is “inactive”.
As to `Cc1cc(C)cc(NC(=O)CSc2nnc(-c3ccccc3C)o2)c1`, the Potency result is “inactive”.
As for `CCCSc1ccc2nc(-c3ccccc3)cn2c1`, the Potency entry is “inactive”.
As for `CCOc1ccc2c(c1)C(C)=CC(C)(C)N2S(=O)(=O)c1ccc(NC(C)=O)cc1`, the Potency result is “inactive”.
On to `Cc1ccc2cc3cc(C(=O)N4CCCCCC4)oc3nc2c1`, for which the Potency result was “inactive”.
Take `O=C(NNC(=S)NC1CCCCC1)c1cccs1`: the Potency result was “inactive”.
Turning to `Cc1ccc(C)c(N2CCN(C(=O)CCc3nc(-c4ccccc4C(F)(F)F)no3)CC2)c1`, the Potency entry is “inactive”.
With `CC(C)c1ccc(NC(=S)NN2CCOCC2)cc1` the entry was “inactive”.
With `Nc1nonc1-n1nnc(C(=O)N/N=C/c2cc(Br)ccc2O)c1CSC1=NCCS1` the entry was “inactive”.
In the case of `Cc1ccc(C(=O)Nc2nnc(SCC(=O)N3CCCc4ccccc43)s2)cc1`, the Potency entry was “inactive”.
On to `COc1ccc2oc(C(=O)Nc3nc(C)cs3)c(C)c2c1`, for which the Potency entry was “inactive”.
With `C/C(=C\COc1ccc2ccc(=O)oc2c1)CC[C@@H](O)C(C)(C)O` the entry was “inactive”; with `CC(C)CC(NC(=O)C1CCC(=O)N1)C(=O)NC(CC(C)C)C(=O)N1CCCC1C(N)=O` (centres undefined), “inactive”; with `O=C(Cc1ccccc1)NCc1ccc(F)cc1`, “inactive”.
With `CCOc1ccc(NS(=O)(=O)c2ccc(C(=O)NC3CCN(Cc4ccccc4)CC3)cc2)cc1` the entry was “inactive”; with `Cc1ccccc1CSc1ncc(C#N)c(N)n1`, “inactive”.
In the case of `O=C(/C=C/c1cnc2ccccc2n1)NC12CC3CC(CC(C3)C1)C2`, the Potency entry is “inactive”.
Consider `Cc1ccc(C)n1-c1sc2c(c1C(=O)O)CCCC2`, for which the Potency result is “inactive”.
On to `Cc1ccccc1Nc1nc(N)nc(COC(=O)c2ccco2)n1`, for which the Potency result is “inactive”.
Turning to `CCOc1ccc(C(O)Cc2nc3ccccc3n2C)cc1` (centres undefined), the Potency entry was “inactive”.
With `N#Cc1cccc(N=Cc2c(O)ccc3ccccc23)c1` the entry was “inactive”; with `O=C(NNC(=O)c1ccc(Cl)cc1Cl)c1ccncc1`, “inactive”.
As for `O=C(NNc1c2ccccc2nc2ccccc12)c1ccc(O)cc1`, the Potency entry was “inactive”.
`CC(C)(C)NC(=O)C(c1ccc(Cl)cc1)N(CCO)C(=O)c1snc(C(N)=O)c1N` (centres undefined): the Potency result is “inactive”.
Turning to `CN1CC(C(=O)Nc2ccc(F)c(Cl)c2)CC1=O` (centres undefined), the Potency entry was “inactive”.
For `CCSc1nnc(SCC(=O)NC2CCCCC2)s1`, the Potency result was “inactive”.
With `COC(=O)CSc1nc2cc(OC)ccc2cc1C#N` the entry was “inactive”.
With `Cc1ccc2nc(-c3ccc(NC(=O)COC(=O)c4ccc(Br)o4)cc3)sc2c1` the entry was “inactive”.
For the molecule `O=C(COC(=O)CNC(=O)c1ccc([N+](=O)[O-])o1)Nc1ncc(C(F)(F)F)cc1Cl`, the Potency entry was “inactive”.
With `CC(C)CCn1cnc2c(sc3nc4c(cc32)CSC(C)(C)C4)c1=O`, the Potency result was “inactive”.
Regarding `Cc1ccc(C(=O)c2c3ccc([N+](=O)[O-])cc3[n+]([O-])n2CCCN)cc1`, the Potency entry was “inactive”.
With `Fc1cccc(NCc2cn3ccccc3n2)c1` the entry was “inactive”; with `Cn1c(=NC(=O)c2ccco2)sc2cccc(F)c21`, “inactive”; with `COc1ccc(-c2nsc3c(N4CCCC4)ncnc23)cc1`, “inactive”.
With `O=C(c1cccc(S(=O)(=O)NCc2ccc3c(c2)OCO3)c1)N1CCCC1` the entry was “inactive”.
In the case of `C/C(=N\NC(=O)c1cc(C)nc2ccccc12)c1ccccn1`, the Potency result is “inactive”.
